Several values for one entry are separate records, joined by “and”; a condition that tells them apart may be missing. Equal entries are not always repeated. Inconclusive results are not listed. A call without a number means that no potency is given here. The source holds several records for some structures; these can differ, active in one and inactive in another. Activity calls are given as the source filed them. Unless noted, the call rests on the fitted dose curve; in most records, active means well fitted curve in the direction sought with a large enough effect in the repeat runs; inconclusive means weak or mixed curves; inactive means no such curve, though single readings can be large; an effect the other way counts as inactive or inconclusive.
Key:
[1] = molecular target: Acetylcholinesterase (Homo sapiens) (UniProt P22303); test: Acetylcholinesterase (AChE) small molecule antagonists: fluorescence cell-based qHTS assay (AID 1347398; calls by dose curve; further: nearly all actives have a fitted effect of over 50% in size; further: potency means the concentration at half of the fitted maximal effect); settings: Potency: AChE activity
Chain of Acetylcholinesterase (Homo sapiens) (P22303 whole entry, looked up): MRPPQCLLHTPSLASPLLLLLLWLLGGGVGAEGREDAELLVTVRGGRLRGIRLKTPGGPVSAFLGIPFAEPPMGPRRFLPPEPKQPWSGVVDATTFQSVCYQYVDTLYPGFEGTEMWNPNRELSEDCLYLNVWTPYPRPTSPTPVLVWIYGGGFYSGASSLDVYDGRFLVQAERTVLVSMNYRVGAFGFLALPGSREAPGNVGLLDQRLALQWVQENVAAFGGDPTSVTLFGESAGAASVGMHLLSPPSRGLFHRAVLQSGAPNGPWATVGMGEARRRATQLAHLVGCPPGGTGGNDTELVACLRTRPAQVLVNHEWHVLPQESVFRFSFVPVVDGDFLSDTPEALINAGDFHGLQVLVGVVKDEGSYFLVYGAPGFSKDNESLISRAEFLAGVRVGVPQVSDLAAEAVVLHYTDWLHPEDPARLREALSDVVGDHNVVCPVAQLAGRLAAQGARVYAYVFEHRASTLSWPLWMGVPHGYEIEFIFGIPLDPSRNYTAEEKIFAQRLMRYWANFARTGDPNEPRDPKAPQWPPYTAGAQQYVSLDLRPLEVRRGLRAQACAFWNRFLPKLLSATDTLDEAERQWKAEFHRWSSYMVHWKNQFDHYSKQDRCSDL
Procedure, shortened: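 SH-SY5Y, 2,000 cells/well, attached overnight; cmpd 30 min 37 C; acetylthiocholine/Thiolite Green cocktail 40 min RT; fluorescence Ex/Em 490/520 nm.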

[2] = molecular target: Acetylcholinesterase (Homo sapiens) (UniProt P22303); test: Acetylcholinesterase (AChE) small molecule antagonists: enzyme-based qHTS assay with human liver microsomes (AID 1347399; calls by dose curve; further: nearly all actives have a fitted effect of over 60% in size; further: potency means the concentration at half of the fitted maximal effect); settings: Potency: qHTS inhibition
Procedure, shortened: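 Recombinant human AChE (50 mU/mL in the enzyme mix) and human liver microsomes (0.25 mg/mL final) were preincubated with compound and NADPH (0.25 mg/mL final) for 30 min at 37 C. Acetylthiocholine/DTNB was then added; thiocholine was read colorimetrically after 10 min at room temperature.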

[3] = molecular target: Cytochrome P450 2D6 (Homo sapiens) (UniProt P10635); test: Cytochrome P450 Family 2 Subfamily D Member 6 (CYP2D6) small molecule antagonists: luciferase reporter qHTS assay (AID 1671196); further: nearly all actives have a fitted effect of over 50% in size; further: potency means the concentration at half of the fitted maximal effect
Chain of Cytochrome P450 2D6 (Homo sapiens) (P10635 whole entry, looked up): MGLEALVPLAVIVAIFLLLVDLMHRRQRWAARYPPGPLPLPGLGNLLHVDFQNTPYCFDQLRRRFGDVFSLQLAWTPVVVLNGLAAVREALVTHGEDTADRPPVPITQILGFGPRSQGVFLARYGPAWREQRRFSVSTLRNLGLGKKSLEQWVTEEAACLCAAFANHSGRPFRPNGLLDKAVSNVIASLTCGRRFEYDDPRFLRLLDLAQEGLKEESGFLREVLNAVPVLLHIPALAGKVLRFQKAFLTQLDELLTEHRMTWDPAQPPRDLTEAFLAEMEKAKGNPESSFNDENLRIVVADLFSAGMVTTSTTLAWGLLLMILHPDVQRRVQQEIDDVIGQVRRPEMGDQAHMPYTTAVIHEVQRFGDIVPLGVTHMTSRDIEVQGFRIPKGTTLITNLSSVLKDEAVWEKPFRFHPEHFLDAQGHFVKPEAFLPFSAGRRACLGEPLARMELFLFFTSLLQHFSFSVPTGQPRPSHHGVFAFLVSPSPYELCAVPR
Procedure, shortened: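 Chemicals tested for interference with CYP2D6 activity; proluciferin substrate, NADPH regeneration, 1 h at room temperature, luminescent detection.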

[4] = molecular target: Cytochrome P450 2C19 (Homo sapiens) (UniProt P33261); test: Cytochrome P450 Family 2 Subfamily C Member 19 (CYP2C19) small molecule antagonists: luciferase reporter qHTS assay (AID 1671197); further: nearly all actives have a fitted effect of over 65% in size; further: potency means the concentration at half of the fitted maximal effect
Chain of Cytochrome P450 2C19 (Homo sapiens) (P33261 whole entry, looked up): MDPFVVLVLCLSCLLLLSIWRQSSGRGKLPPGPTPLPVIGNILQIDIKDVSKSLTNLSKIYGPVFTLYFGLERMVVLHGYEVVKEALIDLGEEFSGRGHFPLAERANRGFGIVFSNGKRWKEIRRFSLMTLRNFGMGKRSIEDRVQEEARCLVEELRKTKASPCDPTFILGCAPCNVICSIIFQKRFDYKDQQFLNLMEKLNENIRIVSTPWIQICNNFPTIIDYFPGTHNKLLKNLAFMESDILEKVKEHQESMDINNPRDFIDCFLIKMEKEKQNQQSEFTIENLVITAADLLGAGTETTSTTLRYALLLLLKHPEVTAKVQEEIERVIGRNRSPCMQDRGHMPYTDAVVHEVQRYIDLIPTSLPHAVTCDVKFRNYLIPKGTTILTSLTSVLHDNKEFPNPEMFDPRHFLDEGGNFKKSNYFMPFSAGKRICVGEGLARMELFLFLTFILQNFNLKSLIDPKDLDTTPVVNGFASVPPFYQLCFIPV
Procedure, shortened: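 Luminescent readout of CYP2C19 activity: luciferin product detected 20 min after adding detection reagent. Before that, compound and enzyme-substrate mix preincubated 10 min at room temperature; NADPH-regenerating system started a 1 h, 37C reaction. Ketoconazole as positive control.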

[5] = molecular target: Cytochrome P450 2C9 (Homo sapiens) (UniProt P11712); test: Cytochrome P450 Family 2 Subfamily C Member 9 (CYP2C9) small molecule antagonists: luciferase reporter qHTS assay (AID 1671198); further: nearly all actives have a fitted effect of over 50% in size; further: potency means the concentration at half of the fitted maximal effect
Chain of Cytochrome P450 2C9 (Homo sapiens) (P11712 whole entry, looked up): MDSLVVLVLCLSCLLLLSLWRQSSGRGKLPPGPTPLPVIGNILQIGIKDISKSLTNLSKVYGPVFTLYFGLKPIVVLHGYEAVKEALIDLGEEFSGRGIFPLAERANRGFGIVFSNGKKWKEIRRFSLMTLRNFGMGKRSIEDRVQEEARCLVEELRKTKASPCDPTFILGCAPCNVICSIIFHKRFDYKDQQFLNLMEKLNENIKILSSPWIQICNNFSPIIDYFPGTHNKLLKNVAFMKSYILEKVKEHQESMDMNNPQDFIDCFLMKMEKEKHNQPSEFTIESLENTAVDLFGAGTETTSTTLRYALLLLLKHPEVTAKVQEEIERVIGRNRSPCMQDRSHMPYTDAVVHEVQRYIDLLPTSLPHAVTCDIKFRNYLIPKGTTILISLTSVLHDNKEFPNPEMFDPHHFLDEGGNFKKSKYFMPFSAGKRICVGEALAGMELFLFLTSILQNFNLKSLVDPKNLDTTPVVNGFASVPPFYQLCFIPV
Procedure, shortened: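 P450-Glo proluciferin substrate with CYP2C9 enzyme; 10 min RT preincubation, then NADPH regeneration 1 h at 37C; luciferin detection reagent 20 min RT, luminescence in relative luminescence units.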

[6] = molecular target: Voltage-gated inwardly rectifying potassium channel KCNH2 (Homo sapiens) (UniProt Q12809); test: Human Ether-a-go-go-Related Gene (hERG) channel small molecule antagonists: fluorescence cell-based qHTS assay (AID 1671200);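 further: hERG-expressing U2OS cells given a thallium stimulus after FluxOR II dye loading; series mostly up to about 77 µM; nearly all actives have a fitted effect of over 50% in size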
Chain of Voltage-gated inwardly rectifying potassium channel KCNH2 (Homo sapiens) (Q12809 whole entry, looked up): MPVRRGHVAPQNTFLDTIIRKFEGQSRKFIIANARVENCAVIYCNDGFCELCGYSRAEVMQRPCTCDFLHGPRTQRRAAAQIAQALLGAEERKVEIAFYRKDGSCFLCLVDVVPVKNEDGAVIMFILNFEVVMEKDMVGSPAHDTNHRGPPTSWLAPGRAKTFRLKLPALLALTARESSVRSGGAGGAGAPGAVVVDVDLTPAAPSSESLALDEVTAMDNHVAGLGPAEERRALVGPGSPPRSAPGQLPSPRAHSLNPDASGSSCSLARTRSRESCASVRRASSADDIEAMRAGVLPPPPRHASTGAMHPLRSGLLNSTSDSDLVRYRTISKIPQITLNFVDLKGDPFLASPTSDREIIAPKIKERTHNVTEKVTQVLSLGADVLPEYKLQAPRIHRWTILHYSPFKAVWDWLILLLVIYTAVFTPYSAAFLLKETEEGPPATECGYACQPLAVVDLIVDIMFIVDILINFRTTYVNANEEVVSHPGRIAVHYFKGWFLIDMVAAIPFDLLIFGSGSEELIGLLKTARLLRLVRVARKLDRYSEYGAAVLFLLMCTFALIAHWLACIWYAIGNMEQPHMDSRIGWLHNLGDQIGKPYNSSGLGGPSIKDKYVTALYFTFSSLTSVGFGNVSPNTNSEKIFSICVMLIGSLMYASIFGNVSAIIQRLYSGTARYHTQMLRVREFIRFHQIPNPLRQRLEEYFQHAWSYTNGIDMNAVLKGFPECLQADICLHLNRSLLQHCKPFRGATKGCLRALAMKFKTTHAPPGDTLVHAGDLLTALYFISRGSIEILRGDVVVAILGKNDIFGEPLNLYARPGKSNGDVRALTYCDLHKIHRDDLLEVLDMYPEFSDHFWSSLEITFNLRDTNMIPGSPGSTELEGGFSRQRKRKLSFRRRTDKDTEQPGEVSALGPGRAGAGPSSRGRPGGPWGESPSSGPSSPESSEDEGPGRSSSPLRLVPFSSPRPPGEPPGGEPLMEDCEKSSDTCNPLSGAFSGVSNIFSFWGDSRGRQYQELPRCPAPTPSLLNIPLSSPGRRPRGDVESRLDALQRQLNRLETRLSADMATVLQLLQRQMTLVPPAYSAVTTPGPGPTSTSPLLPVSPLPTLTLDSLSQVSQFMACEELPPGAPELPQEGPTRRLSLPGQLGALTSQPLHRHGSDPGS
Procedure, shortened: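 Measured: Tl+ flux via fluorescence (480/540 nm) in hERG-expressing U2OS cells after 1 h dye loading at room temperature.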

[7] = molecular target: Cytochrome P450 3A4 (Homo sapiens) (UniProt P08684); test: Cytochrome P450 Family 3 Subfamily A Member 4 (CYP3A4) small molecule antagonists: luciferase reporter qHTS assay (AID 1671201); further: nearly all actives have a fitted effect of over 50% in size; further: potency means the concentration at half of the fitted maximal effect
Chain of Cytochrome P450 3A4 (Homo sapiens) (P08684 whole entry, looked up): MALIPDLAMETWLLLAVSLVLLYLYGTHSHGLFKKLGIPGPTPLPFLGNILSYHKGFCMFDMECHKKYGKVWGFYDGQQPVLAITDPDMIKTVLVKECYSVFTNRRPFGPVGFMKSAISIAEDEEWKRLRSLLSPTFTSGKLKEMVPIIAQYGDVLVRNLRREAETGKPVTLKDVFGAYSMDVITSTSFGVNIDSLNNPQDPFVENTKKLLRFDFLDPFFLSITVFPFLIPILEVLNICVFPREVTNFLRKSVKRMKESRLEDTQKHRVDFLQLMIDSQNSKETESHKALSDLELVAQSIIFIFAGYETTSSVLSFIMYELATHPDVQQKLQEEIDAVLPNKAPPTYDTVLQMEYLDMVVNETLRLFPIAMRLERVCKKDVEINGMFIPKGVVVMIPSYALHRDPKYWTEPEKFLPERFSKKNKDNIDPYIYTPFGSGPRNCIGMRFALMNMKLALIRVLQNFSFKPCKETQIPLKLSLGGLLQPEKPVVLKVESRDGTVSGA
Procedure, shortened: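 Setup: enzyme-substrate mix, compound pin transfer, 10 min RT. Reaction: NADPH regeneration solution, 1 h RT. Readout: detection reagent stops turnover, luminescence measured after 20 min, expressed in relative luminescence units.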

[8] = molecular target: Cytochrome P450 1A2 (Homo sapiens) (UniProt P05177); test: Cytochrome P450 Family 1 Subfamily A Member 2 (CYP1A2) small molecule antagonists: luciferase reporter qHTS assay (AID 1671199); further: nearly all actives have a fitted effect of over 50% in size; further: potency means the concentration at half of the fitted maximal effect
Chain of Cytochrome P450 1A2 (Homo sapiens) (P05177 whole entry, looked up): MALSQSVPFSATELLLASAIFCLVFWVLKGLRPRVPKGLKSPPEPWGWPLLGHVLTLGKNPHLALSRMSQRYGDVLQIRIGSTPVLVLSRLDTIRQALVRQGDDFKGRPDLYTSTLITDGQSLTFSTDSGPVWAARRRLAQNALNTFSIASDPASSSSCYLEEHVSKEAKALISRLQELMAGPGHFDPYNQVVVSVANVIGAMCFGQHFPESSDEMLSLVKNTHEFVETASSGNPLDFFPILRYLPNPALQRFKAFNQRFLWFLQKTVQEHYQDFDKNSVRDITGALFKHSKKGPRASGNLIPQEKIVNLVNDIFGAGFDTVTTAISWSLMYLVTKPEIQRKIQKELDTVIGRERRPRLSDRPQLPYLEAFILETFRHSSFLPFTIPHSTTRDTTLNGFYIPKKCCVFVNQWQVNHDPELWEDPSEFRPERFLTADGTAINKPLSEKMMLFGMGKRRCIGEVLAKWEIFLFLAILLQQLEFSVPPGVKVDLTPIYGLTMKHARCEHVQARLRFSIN
Procedure, shortened: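 Read-out is luminescence from luciferin detection reagent (20 min) proportional to CYP1A2 activity; compounds in DMSO preincubated 10 min with enzyme and proluciferin substrate, then NADPH regeneration solution, 1 h, room temperature.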

Row | Compound | Potency [1] | Potency [2] | Potency [3] | Potency [4] | Potency [5] | Potency [6] | Potency [7] | Potency [8]
1 | CC/C(=N\OC/C=C/Cl)C1=C(O)CC(C2CCOCC2)CC1=O (centres undefined) | inactive | inactive | inactive | 70.9 µM (active) | 31.7 µM (active) | inactive | 31.7 µM (active) | 
2 | COC1=CC(=O)O[C@@H](CCc2ccccc2)C1 | inactive | inactive | inactive | 5.87 µM (active) | 33 µM (active) | inactive | inactive | 
3 | CO/C=C(/C(=O)OC)c1ccccc1COc1cccc(C(F)(F)F)n1 | inactive | inactive | 39.9 µM (active) | 0.709 µM (active) | 39.9 µM (active) | inactive | inactive | 
4 | CCOc1ccc(C(C)(C)COCc2cccc(Oc3ccccc3)c2)cc1 | inactive | inactive | 35.6 µM (active) | 17.8 µM (active) | 6.33 µM (active) | inactive | inactive | 
5 | CCc1ccc(C(=O)NN(C(=O)c2cc(C)cc(C)c2)C(C)(C)C)cc1 | inactive | inactive | inactive | 5.03 µM (active) |  | inactive | 5.03 µM (active) | inactive
6 | NC(=O)C(Cl)(Cl)Cl | inactive | inactive | inactive | inactive | inactive | inactive | inactive | 
7 | COc1cc(Cl)c(OC)cc1Cl | inactive | inactive | inactive | 79.6 µM (active) | 71 µM (active) |  | 15.9 µM (active) | 
8 | N#C/C(N)=C(/N)C#N | inactive | inactive | inactive | 30.8 µM (active) |  |  |  | 21.8 µM (active)
9 | OC(c1ccc(Cl)cc1)(c1ccc(Cl)cc1)c1cccnc1 | inactive | inactive | 11.2 µM (active) | 0.0796 µM (active) | 0.448 µM (active) |  | 2.24 µM (active) | 
10 | Cc1ccc(N)cc1C | inactive | inactive | 5.07 µM (active) | 28.5 µM (active) |  | inactive |  | 4.52 µM (active)
11 | NC(=O)CI | inactive | inactive | 63.8 µM (active) | 80.4 µM (active) |  | inactive | inactive | 35.9 µM (active)
12 | Cc1ccc2ccccc2c1 | inactive | inactive | inactive | inactive | inactive | inactive | inactive | 
13 | C=CCCl | inactive | inactive | inactive | inactive | inactive | inactive | inactive | 
14 | CN1C(=O)NC(=O)C(C)(C2=CCCCC2)C1=O (centres undefined) | inactive | inactive | inactive | inactive | inactive | inactive | inactive | 
15 | Cl/C=C\C[N+]12CN3CN(CN(C3)C1)C2 | inactive | inactive | 71 µM (active) | inactive | inactive | inactive | inactive | 
16 | CCCC(=O)Cl | inactive | inactive | inactive | inactive | inactive |  | inactive | 
17 | CCCCN=C=O | inactive | inactive | inactive | 35.2 µM (active) | inactive | inactive | inactive | 
18 | O=NN1CCCCCC1 | inactive | inactive | inactive | inactive | inactive | inactive | inactive | 
19 | COP(=S)(OC)Oc1ccc([N+](=O)[O-])cc1Cl | inactive | inactive | inactive | 39.9 µM (active) | 20 µM (active) |  | 6.33 µM (active) | 

Row | Compound | Potency [1] | Potency [2] | Potency [3] | Potency [4] | Potency [5] | Potency [6] | Potency [7] | Potency [8]
20 | Cn1sc(Cl)cc1=O | inactive | inactive | inactive | inactive | 71 µM (active) | inactive | inactive | 
21 | O=C(C(Cl)(Cl)Cl)C(Cl)(Cl)Cl | inactive | inactive | 36.3 µM (active) | inactive | inactive | inactive | inactive | 
22 | C=CC(=O)OCC(C)C | inactive | inactive | inactive | inactive | inactive |  | inactive | 
23 | O=C=Nc1ccc(Cl)cc1 | inactive | inactive | inactive | 2 µM (active) | 7.96 µM (active) | inactive | inactive | 
24 | O=C(OC1CCCCC1)c1ccccc1C(=O)OC1CCCCC1 | inactive | inactive | inactive | 33.4 µM (active) | 26.5 µM (active) |  | 11.9 µM (active) | 
25 | Oc1ccc(Cl)c(Cl)c1Cl | inactive | inactive | inactive | 26.1 µM (active) |  | inactive |  | 26.1 µM (active)
26 | CCCCOC(=O)c1ccccc1C(=O)OCc1ccccc1 | inactive | inactive | inactive and 71 µM (active) | 1.78 µM (active) and 1.12 µM (active) | 8.92 µM (active) and 10 µM (active) |  | inactive | 
27 | O=C(O)C(F)(F)C(F)(F)C(F)(F)C(F)(F)C(F)(F)C(F)(F)C(F)(F)C(F)(F)C(F)(F)F | inactive | inactive | inactive | inactive |  | inactive | inactive | inactive
28 | CC(C)(C)c1cc([N+](=O)[O-])cc([N+](=O)[O-])c1O | inactive | inactive | inactive | 56.2 µM (active) |  | inactive | inactive | 56.2 µM (active)
29 | CC(=O)[C@H]1CC[C@H]2[C@@H]3CC[C@H]4C[C@](C)(O)CC[C@]4(C)[C@H]3CC[C@]12C | inactive | inactive | inactive | inactive | inactive | inactive | inactive | 
30 | Cc1ccccc1C(=O)Nc1cccc(OC(C)C)c1 | inactive | inactive | inactive | 7.96 µM (active) | 22.4 µM (active) | inactive | inactive | 
31 | IC(I)=C(I)I | inactive | inactive | inactive | 7.1 µM (active) | 3.56 µM (active) | inactive | inactive | 
32 | CCN(C)N=O | inactive | inactive | inactive | inactive | inactive | inactive | inactive | 
33 | Sc1ccccc1Cl | inactive | inactive | inactive | inactive | inactive | inactive | inactive | 
34 | CCOP(=S)(OCC)SCn1nnc2ccccc2c1=O | 5.64 µM (active) | 0.252 µM (active) | 35.6 µM (active) | 0.356 µM (active) | 0.633 µM (active) | inactive | 1.59 µM (active) | 
35 | O=C(O)COc1ccc(Cl)cc1 | inactive | inactive | inactive | inactive | inactive | inactive | inactive | 
36 | CCCCCCC#N | inactive | inactive | 38.7 µM (active) | 68.8 µM (active) |  | inactive | inactive | 
37 | C=CC(=O)OC(C)(C)C | inactive | inactive | inactive | 30.6 µM (active) |  | inactive | inactive | 2.43 µM (active)
38 | CC(=O)C(C)(C)C | inactive | inactive | inactive | inactive |  | inactive | inactive | 37 µM (active)

Row | Compound | Potency [1] | Potency [2] | Potency [3] | Potency [4] | Potency [5] | Potency [6] | Potency [7] | Potency [8]
39 | COc1ccc(-c2ccccc2)cc1NNC(=O)OC(C)C | inactive | inactive | 0.83 µM (active) | 0.262 µM (active) |  | inactive | 1.04 µM (active) | 5.88 µM (active)
40 | Cc1c(F)c(F)c(COC(=O)C2C(/C=C(\Cl)C(F)(F)F)C2(C)C)c(F)c1F (centres undefined) | inactive | inactive | inactive | 35.6 µM (active) |  |  | inactive | 
41 | O=C(CBr)Nc1ccc(Cl)cc1C(=O)c1ccccc1F | inactive | inactive | inactive | 1.95 µM (active) |  |  | inactive | 13.8 µM (active)
42 | C=CCC1([C@H](C)CCC)C(=O)NC(=O)NC1=O | inactive | inactive | inactive | inactive |  | inactive | 31.4 µM (active) | inactive
43 | C/C=C/C=O | inactive | inactive | inactive | 34 µM (active) |  | inactive | inactive | 
44 | COC(=O)C(Cl)C(=O)OC | inactive | inactive | inactive |  | inactive | inactive | inactive | inactive
45 | CC(C)O.CC(C)O.OCCN(CCO)CCO.OCCN(CCO)CCO.[Ti] | inactive | inactive | inactive | inactive |  | inactive | inactive | 
46 | CCCCCCCCOC(=O)c1ccc(C(=O)OCCCCCCCC)c(C(=O)OCCCCCCCC)c1 | inactive | inactive | inactive | 80.6 µM (active) |  |  | inactive | inactive
47 | CNC(C)Cc1ccccc1OC (centres undefined) | inactive | inactive | 13.8 µM (active) | inactive |  | inactive | inactive | inactive
48 | C=CC(=O)NCNC(=O)C=C | inactive | inactive | 3.56 µM (active) | inactive |  | inactive | inactive | 
49 | COc1cc(CC(C)N)cc2c1OCO2 (centres undefined) | inactive | inactive | 2.09 µM (active) | inactive |  | inactive | inactive | 
50 | C=CC(=O)OCCCCO | inactive | inactive | inactive | inactive |  | inactive | inactive | 
51 | C(=NC1CCCCC1)=NC1CCCCC1 | inactive | inactive | 63.3 µM (active) |  | inactive | inactive | inactive | inactive
52 | COc1nn(C(=O)NS(=O)(=O)c2ccccc2OC(F)(F)F)c(=O)n1C | inactive | inactive | inactive | inactive |  | inactive | inactive | inactive
53 | C[C@H]1CNCCc2ccc(Cl)cc21 | inactive | inactive | 1.38 µM (active) | inactive |  | inactive | inactive | inactive
54 | CC(=O)CCC(C)=O | inactive | inactive | inactive | inactive |  | inactive | inactive | inactive
55 | ClP(Cl)(Cl)(Cl)Cl | inactive | inactive | inactive |  | inactive | inactive |  | inactive
56 | CC(C)(Cl)[N+](=O)[O-] | inactive | inactive | inactive | 89.8 µM (active) |  | inactive | inactive | 

Reference: PubChem BioAssay (Tox21)
